Bioassay records as filed in PubChem BioAssay.
D2 antagonist: antagonizes the human D2 dopamine receptor. P14416. HEK293 TREx D2 cells, calcium flux, dopamine EC80. inhibition, % at 10 µM. 340,000 compounds, 2% hits; in the data active = inhibition above about 30%; inactive = below that, where a call was filed; also: 0% is about no effect
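Cells plated overnight at 30 C with tetracycline; no-wash calcium dye, 30–90 min RT; 10 s baseline; compound pinned; 180 s read; EC80 dopamine added; another 180 s read.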
B2AR arrestin: recruits beta-arrestin to the human beta2-adrenergic receptor; P07550; beta-arrestin recruitment to beta2AR, cell-based reporter; Potency, µM (series often up to 46.1 µM), without a hit: top-dose activation, actives largely listed as activators; 330,000 compounds, 0.02% hits; AID 492947;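 also: potency is read from the fitted curve at half-maximal effect; 0% = DMSO controls and full agonism = EC100 isoproterenol or metaproterenol; nearly all actives have a fitted effect of over 65% in size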
Target sequence (P07550 whole entry, looked up): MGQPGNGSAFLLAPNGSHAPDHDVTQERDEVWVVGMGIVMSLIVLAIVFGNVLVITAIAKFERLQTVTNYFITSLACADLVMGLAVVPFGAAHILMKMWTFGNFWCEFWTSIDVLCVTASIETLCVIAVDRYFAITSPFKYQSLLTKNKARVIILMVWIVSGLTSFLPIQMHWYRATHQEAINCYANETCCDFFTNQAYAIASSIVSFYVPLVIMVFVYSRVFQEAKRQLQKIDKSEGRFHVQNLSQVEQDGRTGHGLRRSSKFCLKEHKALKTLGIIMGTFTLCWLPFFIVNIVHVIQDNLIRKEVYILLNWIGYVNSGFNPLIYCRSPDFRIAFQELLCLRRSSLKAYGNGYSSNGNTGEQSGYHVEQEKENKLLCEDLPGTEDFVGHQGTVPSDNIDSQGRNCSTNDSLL
D2 ag-1: agonists of human D2 dopamine receptor (beta-arrestin) | P14416 | DiscoveRx PathHunter D2 beta-arrestin, luminescence, 90 min; 100% = 57 uM dopamine signal | activation, % (concentration not given with the values) | 360,000 compounds, 0.084% hits; in the data active = activation above about 40%; inconclusive = between about 15% and that limit
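DiscoveRx PathHunter D2 beta-arrestin cells (2,100/well) attached overnight, then compound-stimulated 90 min at 37 C in HBSS/10 mM HEPES/0.1% Tween-20 buffer; beta-galactosidase complementation read by luminescence after 1 h at ambient temperature. Dopamine 57 uM final (EC100) as control.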
D2 PAM-1: positive allosteric modulators of human D2 dopamine receptor; P14416; DiscoveRx D2 beta-arrestin cells, luminescence, 90 min; 100% = 57 uM dopamine signal; potentiation, % (no concentration beside the values); 360,000 compounds, 0.23% hits; in the data active = potentiation above about 50%; inconclusive = mostly about 30% to 49%
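PathHunter beta-arrestin assay in DiscoveRx D2 cells. Compounds were added with an EC20 of dopamine (50 nM final) for 90 min at 37 deg C. Luminescence was read 1 h after detection reagent, with 57 uM dopamine as the EC100 control.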
D2 ag-2: agonists of human D2 dopamine receptor; AID 485358; P14416; 340,000 compounds, 0.53% hits; activation, % at 2 µM; HEK293 T-REx D2 cells, calcium flux agonist mode;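 active = activation over 3 SD above normal in the single-dose calcium agonist read, cut at about 30% in these data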; also: 0% is about no effect
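Agonism scored from kinetic calcium signal (1 read/sec, 180 s) following compound pin transfer, after a 10 s baseline. Cells: HEK293 Trex line expressing inducible D2 receptor coupled to calcium, dye-loaded after overnight culture at 30 C.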
D2 PAM-2: positively modulates the human D2 dopamine receptor allosterically. potentiation, % at 10 µM. 340,000 compounds, 0.34% hits. P14416. HEK293 T-REx D2, calcium flux, EC20 dopamine potentiation. AID 485347;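 active = potentiation over 3 SD above the plate norm, cut at about 30% in these data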; also: 0% is about no effect
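Calcium flux readout, no-wash dye, 1 read/s. Inducible HEK293 Trex D2 line, overnight 30 C. Compound alone 180 s (agonist flags), then EC20 dopamine, another 180 s to score potentiation.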
D3 ag: confirmation of human D3 dopamine receptor agonists, beta-arrestin; shares compounds with D2 ag-2; DiscoveRx D3 beta-arrestin cells, luminescence, 90 min; Potency, µM (doses to about 76.9 µM), for the others: at the highest dose activation, usual class: activators; 2,300 compounds, 4% hits;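 also: potency is read from the fitted curve at half-maximal effect; 100% = dopamine control response; nearly all actives have a fitted effect of over 70% in size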
D2 ag-3: counter-screen for D3 agonists: human D2 dopamine receptor agonism | AID 720507 | 2,300 compounds, 5.9% hits | shares compounds with D2 ag-2 | DiscoveRx PathHunter D2 beta-arrestin, luminescence, 90 min; response scale: percent relative to full dopamine signal | Potency, µM (series often up to 76.9 µM), inactives show at the top dose activation, most hits filed as activators; also: potency is read from the fitted curve at half-maximal effect; % of control where 0% means no effect; nearly all actives have a fitted effect of over 70% in size
Active calls of the source: *; ? = inconclusive; / = no result shown. This is a sample that favours compounds with a hit; in the whole collection about 2.4% have one here. Unless noted, calls follow the shape of the dose curve; as a rule, active = well fitted activation curve with a large enough effect; inconclusive = small, poorly fitted or top-dose-only effect; inactive = flat fitted curve, though single readings scatter.

SMILES	D2 antagonist	B2AR arrestin	D2 ag-1	D2 PAM-1	D2 ag-2	D2 PAM-2	D3 ag	D2 ag-3
O=C(c1ccc(N2CCCS2(=O)=O)cc1)N1CCN(c2ccc(F)cc2)CC1	6.1	0.1%	6.2	1.9	1.3	17.0	/	/
CCN1CCN(c2ncnc3scc(-c4ccc(OC)cc4)c23)CC1	-12.8	-0.7%	78.1*	5.4	40.6*	-1.1	-0.1%	39.8µM*
CCN(CCNC(=O)C1CCCN(c2ncnc3c2nc2n3CCCCC2)C1)Cc1ccccc1 (centres undefined)	15.8	-0.2%	-6.3	-17.9	0.2	9.2	/	/
Cc1c(Cl)cccc1NC(=O)c1cc(-c2ccc3c(c2)OCO3)on1	/	/	/	/	1.3	14.0	/	/
COc1ccccc1N1CCN(CC(O)COc2ccc3c(c2)OCO3)CC1 (centres undefined)	1.4	0.5%	-5.4	-9.8	-0.5	11.8	/	/
COc1ccc(NC(=S)N(CCN(C)C)C(C)c2ccncc2)cc1Cl (centres undefined)	9.2	-0.7%	0.8	-5.0	-0.1	-5.3	/	/
O=C(Nc1ccccc1)/C(=C/c1ccc2c(c1)OCO2)NC(=O)c1ccco1	-15.0	2.9%	-5.1	-28.2	0.5	-8.1	/	/
C[C@H](NC(=O)OC(C)(C)C)C(=O)NCC1CCC(C(=O)O)CC1 (some centres undefined)	14.9	-0.2%	-0.1	13.6	0.2	7.9	/	/
O=C(Nc1cccc2ccccc12)N1CC=C(c2ccccc2)CC1	-7.9	0.4%	-0.6	-1.9	34.0*	-20.5	?	18.7%
COc1ccc(S(=O)(=O)NC2CCN(Cc3ccccc3)CC2)cc1NC(C)=O	8.6	0.5%	6.8	-4.5	-0.8	-7.8	/	/
CC(NC(=O)[C@H](C)NC(=O)N1CCn2c1nc1ccccc12)c1ccccc1 (some centres undefined)	-15.6	-0.7%	-1.6	-2.9	0.0	4.2	/	/
Cc1cc(NC(=O)COc2coc(CN3CCN(c4ccccc4)CC3)cc2=O)no1	/	-0.9%	14.6	-0.3	/	/	3.2%	25.2%
CCS(=O)(=O)N1CCN(c2ccccc2F)CC1	-2.0	-0.2%	-2.7	-5.9	0.6	2.5	/	/
O=C(NCc1ccccc1)N1CCOc2ccccc21	-19.0	-0.6%	-4.4	-4.8	0.9	-2.2	/	/
Oc1c(CN2CCN(c3ccccn3)CC2)cc(Cl)c2cccnc12	89.2*	?	-16.1	-62.8	83.0*	-31.5	-21.3%	?
Oc1ccc(NCc2ccccc2OCc2ccc(Cl)cc2)cc1	/	/	/	/	-0.1	14.7	/	/
COc1ccc(-n2nnnc2CNC(=O)c2c(-c3ccccc3Cl)noc2C)cc1	/	/	-1.3	2.2	/	/	/	/
Clc1ccc(CN2CCN(c3ncccn3)CC2)cc1	84.9*	0.0%	68.3*	53.1*	73.0*	-16.7	?	2.82µM*
CCCNC(=O)c1ccccc1NC(=O)Nc1ccccc1C	-4.9	-0.1%	-0.7	-14.5	-0.1	12.4	/	/
CCN(CC)C(=O)c1cccc(NC(=O)CCc2nc3sc4c(c3c(=O)[nH]2)CCCC4)c1	-11.7	0.2%	1.3	-19.2	-1.0	-1.2	-5.4%	7.1%
COc1ccc([N+](=O)[O-])cc1NC(=O)CCCOc1ccccc1	2.3	0.2%	-3.3	-19.0	0.0	-34.9	/	/
O=C(O)C1CCCCC1C(=O)N1CC=C(c2ccccc2)CC1 (centres undefined)	-1.1	-1.4%	?	-16.4	34.2*	-11.9	-13.0%	6.0%
O=C(CC1NCCc2ccccc21)Nc1ccc(Oc2ccccc2)cc1 (centres undefined)	60.3*	-0.1%	9.5	9.8	67.9*	-37.4	-9.2%	0.0%
CCOC(=O)c1[nH]c(C)c(C(=O)N2CCN(c3ccccc3)CC2)c1C	23.5	0.1%	-2.9	-17.8	30.6*	-5.0	2.1%	1.9%
Cc1cc(-c2n[nH]c(=S)n2/N=C/c2sccc2C)n[nH]1	-15.0	0.1%	-2.1	-2.3	65.9*	-25.5	-16.1%	-11.8%
SMILES	D2 antagonist	B2AR arrestin	D2 ag-1	D2 PAM-1	D2 ag-2	D2 PAM-2	D3 ag	D2 ag-3
COc1ccc2[nH]cc(C3N4CC5(C)CN3CC(C)(C4)C5=O)c2c1 (centres undefined)	-21.8	0.0%	-0.3	-3.2	58.4*	-14.0	2.7%	-2.3%
CC(C(=O)N(C)Cc1ccccc1)N1CCN(C/C=C/c2ccccc2)CC1 (centres undefined)	68.7*	-0.7%	?	-4.1	68.6*	-15.7	?	?
Clc1ccccc1CN1CCc2nc(N3CCN(c4ncccn4)CC3)ncc2C1	/	/	/	/	22.4	-7.2	/	/
O=C(NC(Nc1nc2ccc([N+](=O)[O-])cc2s1)(C(F)(F)F)C(F)(F)F)c1cccnc1	8.0	-0.4%	-2.8	-3.4	25.0	-6.3	11.6%	-3.9%
O=C(COC(=O)C1CCN(S(=O)(=O)c2ccccc2)CC1)NCCc1ccccc1	-24.0	0.0%	-0.4	1.1	0.5	0.4	-1.8%	0.2%
O=C(c1ccco1)N1CCN(CC2CC3C=CC2C3)CC1 (centres undefined)	83.8*	-0.4%	42.2*	?	24.1	/	?	?
O=C(CCNS(=O)(=O)c1ccccc1)NNC(=O)c1csc(N2CCOCC2)n1	-8.7	-0.2%	-4.0	-16.7	0.4	-5.9	/	/
COCCN(C(=O)CSc1n[nH]c(-c2ccc(OC)cc2)n1)c1c(N)n(Cc2ccccc2)c(=O)[nH]c1=O	10.0	0.0%	0.0	-11.6	-0.1	9.3	/	/
COc1ccc(C)cc1NC(=O)CCN1CCN(C/C=C/c2ccccc2)CC1	68.0*	-0.9%	3.9	-0.4	69.9*	-25.0	6.8%	?
COc1ccc(S(=O)(=O)N2CCCC2CNC(=O)C(=O)NC2CCCCCC2)cc1 (centres undefined)	20.4	0.1%	4.3	19.3	31.1*	-2.9	8.4%	?
Cc1ccc2nc(Nc3ccccc3)c(/C=N/O)c(=O)n2c1	/	0.0%	2.1	-4.1	/	0.5	/	/
C1CCN2C[C@@H]3C[C@@H](CN4CCCC[C@@H]34)[C@H]2C1	/	/	2.4	-2.3	/	/	/	/
CC(NC(=O)C(=O)N1CCCCC1)C(c1cccs1)N1CCN(c2ccc(F)cc2)CC1 (centres undefined)	17.0	0.0%	-2.5	-8.1	0.4	-2.6	/	/
Fc1ccc(CN2CCN(c3ncccn3)CC2)c(F)c1	79.5*	-0.7%	59.8*	28.5	94.9*	-24.1	?	15.8µM*
O=c1nc2ccccc2c2n1CC(CN1CCN(c3ccccc3F)CC1)N2 (centres undefined)	16.1	-0.5%	2.1	-20.6	28.9	-14.2	-3.1%	8.5%
CCOC(=O)c1c(C)c(C(=O)NCCCN2CCCC2=O)c(C)n1CC	-7.4	-0.6%	0.6	-15.1	62.0*	-18.9	-4.6%	-3.8%
